Screening results deposited in PubChem by National Center for Advancing Translational Sciences (NCATS).
Only some compounds are listed: those with a hit (about 3.3% of all), similar ones and a draw of the others.
BRCT PPI green: BRCA1 BRCT-phosphoprotein interaction inhibition; BRCA1 BRCT-phosphopeptide binding, green fluorescence polarization; Potency, µM (titrated, usually from 76.9 µM), without a hit: at the highest dose activity change, negative = inhibition, most hits filed as inhibitors; hit rate 0.05% among 75,000; AID 875;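 also: potency is read from the fitted curve at half-maximal effect; plate controls were peptide without protein for full effect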
Target sequence (P38398 whole entry, looked up): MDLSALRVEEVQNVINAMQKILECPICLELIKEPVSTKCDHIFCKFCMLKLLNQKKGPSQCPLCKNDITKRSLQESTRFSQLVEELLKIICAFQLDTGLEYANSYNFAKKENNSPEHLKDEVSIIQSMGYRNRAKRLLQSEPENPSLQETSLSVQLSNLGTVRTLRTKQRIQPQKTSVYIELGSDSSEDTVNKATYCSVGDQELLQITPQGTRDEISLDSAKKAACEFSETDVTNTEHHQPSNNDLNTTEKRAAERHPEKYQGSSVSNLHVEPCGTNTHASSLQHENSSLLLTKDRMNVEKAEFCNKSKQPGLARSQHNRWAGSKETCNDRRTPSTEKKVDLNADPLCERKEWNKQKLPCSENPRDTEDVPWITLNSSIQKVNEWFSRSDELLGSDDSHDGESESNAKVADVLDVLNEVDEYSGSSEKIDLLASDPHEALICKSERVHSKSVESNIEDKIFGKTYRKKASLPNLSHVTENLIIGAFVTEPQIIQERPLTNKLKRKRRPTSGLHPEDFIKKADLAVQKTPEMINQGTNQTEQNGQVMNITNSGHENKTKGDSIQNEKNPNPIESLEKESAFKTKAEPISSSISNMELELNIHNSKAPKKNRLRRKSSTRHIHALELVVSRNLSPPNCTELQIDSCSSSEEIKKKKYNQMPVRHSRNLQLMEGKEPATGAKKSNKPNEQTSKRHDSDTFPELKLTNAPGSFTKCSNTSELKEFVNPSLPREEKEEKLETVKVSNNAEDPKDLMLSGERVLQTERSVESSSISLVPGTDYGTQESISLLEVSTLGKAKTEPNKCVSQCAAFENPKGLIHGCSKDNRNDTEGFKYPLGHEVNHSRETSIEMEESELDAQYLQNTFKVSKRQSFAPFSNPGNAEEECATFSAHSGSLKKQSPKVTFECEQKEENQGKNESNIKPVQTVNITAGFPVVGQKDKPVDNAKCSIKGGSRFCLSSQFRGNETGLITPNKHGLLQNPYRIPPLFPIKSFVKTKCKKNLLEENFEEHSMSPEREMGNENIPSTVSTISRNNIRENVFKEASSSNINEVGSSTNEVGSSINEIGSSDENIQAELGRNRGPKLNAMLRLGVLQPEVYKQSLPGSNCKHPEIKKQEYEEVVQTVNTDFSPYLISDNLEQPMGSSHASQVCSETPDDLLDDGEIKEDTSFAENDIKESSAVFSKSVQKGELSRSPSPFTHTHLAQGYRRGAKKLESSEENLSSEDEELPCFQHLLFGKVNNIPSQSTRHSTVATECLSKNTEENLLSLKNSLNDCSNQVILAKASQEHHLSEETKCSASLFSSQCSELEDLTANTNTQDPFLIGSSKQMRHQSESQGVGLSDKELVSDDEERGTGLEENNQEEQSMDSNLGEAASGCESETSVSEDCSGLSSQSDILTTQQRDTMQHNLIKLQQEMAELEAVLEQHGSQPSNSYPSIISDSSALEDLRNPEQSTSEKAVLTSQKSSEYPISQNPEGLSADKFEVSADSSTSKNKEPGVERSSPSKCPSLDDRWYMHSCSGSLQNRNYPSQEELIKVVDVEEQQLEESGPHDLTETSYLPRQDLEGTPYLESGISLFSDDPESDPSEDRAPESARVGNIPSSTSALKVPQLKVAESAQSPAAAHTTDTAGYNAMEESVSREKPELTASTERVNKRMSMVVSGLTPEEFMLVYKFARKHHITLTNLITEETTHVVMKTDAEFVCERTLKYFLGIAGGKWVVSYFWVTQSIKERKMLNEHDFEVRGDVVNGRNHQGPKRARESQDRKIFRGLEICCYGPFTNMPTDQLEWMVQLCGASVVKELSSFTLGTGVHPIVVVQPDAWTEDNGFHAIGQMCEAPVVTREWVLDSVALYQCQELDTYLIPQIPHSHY
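Compounds were incubated for 12 min at room temperature with a complex of 100 nM fluorescein-tagged pBACH1 decapeptide and 250 nM His-tagged BRCT protein. Buffer was phosphate pH 7.3 with EDTA, DTT and Tween 20. Disruption of binding lowers the polarization signal.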
BRCT inh red: inhibitors of human BRCA1 BRCT-phosphoprotein interaction (red fluorophore) | P38398 | AID 892 | hit rate 0.03% among 75,000 | BRCT-phosphopeptide binding, red fluorescence polarization | Potency, µM (series often up to 76.9 µM), for the others: at the highest dose activity change, negative = inhibition, most hits filed as inhibitors; also: % is scaled to controls: 0 for no effect and ±100 for the full control effect
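Fluorescence polarization: 100 nM His-tagged BRCA1 BRCT with 100 nM TAMRA-labelled phospho-BACH1 decapeptide, phosphate buffer pH 7.3 with 150 mM NaCl, DTT, 0.01% Tween 20; 12 min RT. Binding inhibition seen as FP decrease.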
Hsp90 Hop PPI: changes Hsp90-Hop TPR2A binding signal, up or down; AlphaScreen TPR2A-His6 binding biotin-Hsp90 C-terminal peptide; Potency, µM (top dose mostly 57 µM), for inactives: at the top dose activity change, negative = inhibition; hit rate 0.44% among 71,000; AID 595; active = well fitted curve in either direction with a large enough effect; inconclusive = small, poorly fitted or top-dose-only effect, or another doubt; also: potency is read from the fitted curve at half-maximal effect; % is scaled to controls: 0 for no effect and ±100 for the full control effect
HEK293 cAMP ctrl: raises cAMP in parental HEK293 cells, TSHR agonist counter-screen. hit rate 2.5% among 73,000. parental HEK293 CNG cAMP sensor, membrane potential fluorescence. Potency, µM (titrated, usually from 57.1 µM), for the others: top-dose activation, usual class: activators; also: potency is read from the fitted curve at half-maximal effect; % of control where 0% means no effect; nearly all actives have a fitted effect of over 55% in size
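Counterscreen for endogenous-receptor signalling: CNG-channel HEK 293 cells report cAMP rise by membrane depolarization. After 60 min dye equilibration with 100 uM RO 20-1724, compounds incubated 30 min before bottom-read fluorescence at 590 nm.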
TSHR agonist: activates the human thyroid stimulating hormone receptor. hit rate 0.48% among 73,000. AID 926. Potency, µM (series often up to 57.1 µM), for inactives: top-dose activation, most hits filed as activators. P16473. HEK293-CNG-TSHR cells (CNG channel as cAMP sensor), membrane potential dye, cAMP; active = well fitted activation curve with a large enough effect in the main read-out, with a control signal flat, not every such curve was filed as active; inconclusive = small, poorly fitted or top-dose-only effect, or a change in a side signal; inactive = no such curve, though single readings can be large or run the other way; % of control where 0% means no effect;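 also: the control signal comes from parental cells without the receptor; potency is read from the fitted curve at half-maximal effect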
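cAMP rise detected as CNG-channel membrane depolarization by fluorescent dye (emission 590 nm), 30 min after compound, following 60 min dye loading containing 100 uM RO 20-1724 at room temperature. Cells: TSHR/CNG HEK 293, with parental CNG HEK 293 as control.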
TsaE inh: inhibitors of E. coli YjeE (TsaE). P0AF67. purified YjeE enzyme, qHTS inhibition assay. Potency, µM. hit rate 0.05% among 71,000. AID 605
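Purified YjeE (10 uM) with BODIPY Texas Red-labeled ADP probe (2 uM); compounds pin-transferred, 15 min at room temperature. Binding inhibition read as decreased fluorescence polarization; ADP titration as control.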
* = called active by the depositor; ! = not active in a repeat; [ ] = remark or other dose. Unless noted, calls follow the shape of the dose curve; as a rule, active = well fitted curve in the direction sought with a large enough effect; inconclusive = small, poorly fitted or top-dose-only effect, or another doubt; inactive = no such curve, though single readings can be large; an effect the other way counts as inactive or inconclusive.

`O=C(O)c1cc(S(=O)(=O)Nc2cccc(Cl)c2)ccc1O` gave BRCT PPI green 1%, BRCT inh red 1%, HEK293 cAMP ctrl inconclusive and TSHR agonist inconclusive.
COc1cc([C@@H]2c3cc4c(cc3[C@@H](O[C@@H]3O[C@H]5CO[C@@H](C)O[C@@H]5[C@@H](O)[C@H]3O)[C@@H]3COC(=O)[C@@H]23)OCO4)cc(OC)c1O was read as BRCT PPI green -3%, BRCT inh red -6%, Hsp90 Hop PPI 0%, HEK293 cAMP ctrl -3%, TSHR agonist 2% and TsaE inh inactive.
For O=S(=O)(c1ccccc1)c1nc(-c2ccco2)oc1NCc1ccco1 the results were BRCT PPI green 0%, BRCT inh red -1%, Hsp90 Hop PPI -10%, HEK293 cAMP ctrl 16%, TSHR agonist 18% and TsaE inh inactive.
For C[C@@H]1C[C@@]2(C)Oc3ccccc3[C@H]3OC[C@]1(COC(=O)Nc1ccccc1)[C@@H](C)[C@@H]32 the results were Hsp90 Hop PPI 13%, HEK293 cAMP ctrl 12%, TSHR agonist 11% and TsaE inh inactive.
For O=C(c1ccco1)N(CC1CCCO1)c1nc(-c2ccccc2)cs1 (configuration not stated) the results were BRCT PPI green 1%, BRCT inh red 1%, Hsp90 Hop PPI 7%, HEK293 cAMP ctrl inconclusive, TSHR agonist inconclusive and TsaE inh inactive.
C(=C\c1ccccc1)/CSc1nnc(-c2cnccn2)n1Cc1ccco1 was read as BRCT PPI green 5%, BRCT inh red -1%, Hsp90 Hop PPI -13%, HEK293 cAMP ctrl 13µM*, TSHR agonist inconclusive and TsaE inh inactive.
For O=C(c1cccc2c1-c1ccccc1/C2=N/O)N1CCCCC1 the results were BRCT PPI green -2%, BRCT inh red 1%, Hsp90 Hop PPI -3%, HEK293 cAMP ctrl 13µM*, TSHR agonist inconclusive and TsaE inh inactive.
Cc1ccc(S(=O)(=O)N2CCCCC2C(=O)NCc2ccco2)cc1 (configuration not stated) was read as BRCT PPI green -2%, BRCT inh red 1%, Hsp90 Hop PPI -14%, HEK293 cAMP ctrl 3%, TSHR agonist 16µM* and TsaE inh inactive.
For CCOC(=O)c1cc(C)n(CCc2ccccc2)c1C the results were BRCT PPI green 0%, BRCT inh red 0%, Hsp90 Hop PPI 8%, HEK293 cAMP ctrl 25µM*, TSHR agonist inconclusive and TsaE inh inactive.
COC(=O)[C@@]1(Cc2ccc(F)cc2)[C@H]2c3cc(C(=O)N4CCCC4)n(Cc4cc(C)n(C)n4)c3C[C@H]2CN1C(=O)c1ccccc1 was read as BRCT PPI green 0%, BRCT inh red -1%, Hsp90 Hop PPI -12%, HEK293 cAMP ctrl 16µM*, TSHR agonist inconclusive and TsaE inh inactive.
Screening COC(=O)[C@@]1(Cc2ccc(F)cc2)[C@H]2c3cc(C(=O)N4CCCC4)n(CC4CC4)c3C[C@H]2CN1C(=O)c1ccccc1 returned BRCT PPI green -1%, BRCT inh red -5%, Hsp90 Hop PPI -4%, HEK293 cAMP ctrl 4µM*, TSHR agonist inconclusive and TsaE inh inactive.
COc1ccc2c(c1)c(CC(=O)N1CCOCC1)c(C)n2C(=O)c1ccc(Cl)cc1 was read as BRCT PPI green 3%, BRCT inh red -1%, Hsp90 Hop PPI 2%, HEK293 cAMP ctrl 40µM*!, TSHR agonist inconclusive and TsaE inh inactive.
For COc1cccc(Cn2c(=O)c(-c3cc(F)cc(F)c3)nc3cnc(N(C)C)nc32)c1 the results were BRCT PPI green 4%, BRCT inh red -2%, Hsp90 Hop PPI -6%, HEK293 cAMP ctrl inconclusive, TSHR agonist inconclusive and TsaE inh inactive.
O=C(OCc1nnc(-c2ccccc2)o1)c1ccc2c(c1)OCCO2 was read as BRCT PPI green 4%, BRCT inh red 0%, Hsp90 Hop PPI 3%, HEK293 cAMP ctrl 13µM*, TSHR agonist inconclusive and TsaE inh inactive.
COC(=O)[C@@]1(Cc2ccc(F)cc2)[C@H]2c3cc(C(=O)N4CCCC4)n(Cc4ccc(C)o4)c3C[C@H]2CN1C(=O)c1ccccc1 was read as BRCT PPI green 4%, BRCT inh red -1%, Hsp90 Hop PPI -22%, HEK293 cAMP ctrl 32µM*, TSHR agonist inconclusive and TsaE inh inactive.
Screening c1ccc([C@H](CCN2CCCC2)c2ccccn2)cc1 returned BRCT PPI green -4%[15.4 µM], BRCT inh red -1%[15.4 µM], Hsp90 Hop PPI -4%[11 µM], HEK293 cAMP ctrl -6%[11.4 µM], TSHR agonist -4%[11.4 µM] and TsaE inh inactive.
Screening COc1ccc(CCNC[C@H](O)c2ccc(O)cc2)cc1OC returned BRCT PPI green -2%, BRCT inh red -1%, Hsp90 Hop PPI -10%, HEK293 cAMP ctrl inconclusive, TSHR agonist inconclusive and TsaE inh inactive.
Screening CCC(c1nnnn1Cc1cccs1)N1CCN(C2CCCC2)CC1 (configuration not stated) returned BRCT PPI green 2%, BRCT inh red -1%, Hsp90 Hop PPI 0%, HEK293 cAMP ctrl 5µM*, TSHR agonist inconclusive and TsaE inh inactive.
Screening Cc1cc(C)n(-c2nc(NCC(C)O)c3c4c(sc3n2)CCCC4)n1 (configuration not stated) returned BRCT PPI green 1%, BRCT inh red -1%, Hsp90 Hop PPI -5%, HEK293 cAMP ctrl 24%, TSHR agonist 16% and TsaE inh inactive.
Screening Cc1ccccc1OCC(=O)Nc1ccccc1N1CCOCC1 returned BRCT PPI green 0%, BRCT inh red 1%, Hsp90 Hop PPI 7%, HEK293 cAMP ctrl 25µM*, TSHR agonist inconclusive and TsaE inh inactive.
Screening Cc1ccc(S(=O)(=O)N2CCC(C(=O)N3CCC[C@H]3C(=O)NCc3ccco3)CC2)cc1 returned BRCT PPI green -2%, BRCT inh red 0%, Hsp90 Hop PPI -2%, HEK293 cAMP ctrl 6%, TSHR agonist 8% and TsaE inh inactive.
Cc1cc(C)c(OCC(=O)Nc2ccccc2N2CCOCC2)c(C)c1 was read as BRCT PPI green 1%, BRCT inh red 0%, Hsp90 Hop PPI 15%, HEK293 cAMP ctrl inconclusive, TSHR agonist inconclusive and TsaE inh inactive.
For CN1C2CC(OC(=O)C(CO)c3ccccc3)C[C@@H]1[C@H]1OC21 (some centres not stated) the results were BRCT PPI green -2%[3.08 µM] and BRCT inh red -4%.
For Cc1ccc(-c2cc(C(F)F)n3ncc(C(=O)N4CCN5CCCC5C4)c3n2)cc1 (configuration not stated) the results were BRCT PPI green -2%, BRCT inh red 1%, Hsp90 Hop PPI -5%, HEK293 cAMP ctrl 20µM*, TSHR agonist inconclusive and TsaE inh inactive.
O=C(Nc1sc2c(c1C(=O)NC1CCCCC1)CCC2)c1ccco1 was read as BRCT PPI green -2%, BRCT inh red -1%, Hsp90 Hop PPI 1%, HEK293 cAMP ctrl 24%, TSHR agonist 16µM* and TsaE inh inactive.
